The text below walks through data of PubChem BioAssay (EPA / NIEHS).

Assay [1] addresses Nuclear receptor subfamily 1 group I member 2 (Mus musculus) (UniProt O54915). Nature of the assay: ATG_mPXR_XSP2: Attagene TRANS-FACTORIAL Multi-Species (XSP1) HepG2 Assay for mouse Pregnane X Receptor (PXR) (AID 2283831). Summed up: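 Reporter transcripts were quantified by RT-PCR, FAM primer extension, HpaI digestion and capillary electrophoresis after 24 h of chemical exposure in transiently transfected HepG2 cells carrying chimeric receptor-GAL4 constructs; DMSO served as baseline.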

The target of assay [2] is zebrafish Thyroid Hormone Receptor alpha (TRa), thraa (gene 30670) (UniProt Q98867). The experiment in a line: ATG_zfTRa_XSP2: Attagene TRANS-FACTORIAL Multi-Species (XSP1) HepG2 Assay for zebrafish Thyroid Hormone Receptor alpha (TRa) (AID 2283832).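 Also: actives raise zebrafish TRa-Gal4 reporter transcript above DMSO baseline.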 Summed up: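 Chimeric receptor-Gal4 activity was assessed in transfected human liver HepG2 cells 24 h after dosing, using reporter transcript levels detected by RT-PCR and capillary electrophoresis. DMSO served as baseline.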
zebrafish Thyroid Hormone Receptor alpha (TRa), thraa (gene 30670), sequence (Q98867 whole entry, looked up, the tested form may be a part): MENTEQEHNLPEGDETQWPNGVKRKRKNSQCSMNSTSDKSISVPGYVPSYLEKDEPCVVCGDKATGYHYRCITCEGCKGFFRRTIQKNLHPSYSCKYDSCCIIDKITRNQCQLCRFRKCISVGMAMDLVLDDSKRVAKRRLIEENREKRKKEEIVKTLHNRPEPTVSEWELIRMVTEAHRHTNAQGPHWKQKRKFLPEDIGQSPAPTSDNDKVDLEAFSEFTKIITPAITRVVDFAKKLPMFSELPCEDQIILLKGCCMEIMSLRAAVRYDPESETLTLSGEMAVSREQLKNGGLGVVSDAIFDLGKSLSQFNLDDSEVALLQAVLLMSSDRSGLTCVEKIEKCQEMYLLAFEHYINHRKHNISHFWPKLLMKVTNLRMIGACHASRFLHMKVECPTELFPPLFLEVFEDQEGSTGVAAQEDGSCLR

For assay [3], the system named is zebrafish Peroxisome Proliferator-activated Receptor gamma (PPARg), gene 557037. The experiment in a line: ATG_zfPPARg_XSP2: Attagene TRANS-FACTORIAL Multi-Species (XSP2) HepG2 Assay for zebrafish Peroxisome Proliferator-activated Receptor gamma (PPARg) (AID 2283833).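 Also: actives increase reporter signal over DMSO so AC50 reflects activation.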 Summed up:
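Multi-species TRANS format in HepG2, 24 h dosing; medium also contained 3 nM 6-alpha-fluorotestosterone and 1.5 nM norgestrel to stimulate androgen receptor. Zebrafish PPARg-GAL4 induced reporter mRNA was measured by RT-PCR/capillary electrophoresis.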

Assay [4] has as its system turtle Thyroid Hormone Receptor, alpha (TRa), gene 101949057. Nature of the assay: ATG_trTRa_XSP2: Attagene TRANS-FACTORIAL Multi-Species (XSP1) HepG2 Assay for turtle Thyroid Hormone Receptor, alpha (TRa) (AID 2283834).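 Also: hits raise reporter mRNA over the DMSO baseline so AC50 marks activators.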 Summed up:
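Transfection of HepG2 with multiple reporter transcription units, then chemical dosing for 24 h. Total RNA was reverse-transcribed, reporter sequences PCR-amplified and FAM-labelled, then sized by capillary electrophoresis. DMSO served as baseline.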

Assay [5] has as its target zebrafish Thyroid Hormone Receptor beta (TRb), thrb (gene 30607) (UniProt Q9PVE4). Nature of the assay: ATG_zfTRb_XSP2: Attagene TRANS-FACTORIAL Multi-Species (XSP1) HepG2 Assay for zebrafish Thyroid Hormone Receptor beta (TRb) (AID 2283836). Summed up: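 Fluorescence of labelled reporter cDNA fragments, separated by capillary electrophoresis, gives mRNA induction from exogenous NR-Gal4 chimeras in transiently transfected HepG2 cells after 24 h dosing; 3 nM 6-alpha-fluorotestosterone and 1.5 nM norgestrel included in the run.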

Assay [6] is described as follows: ATG_XTT_Cytotoxicity_XSP2: Cytotoxicity Assessment in the Attagene TRANS-FACTORIAL Multi-Species (XSP2) HepG2 Assay (AID 2283837). Summed up:
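HepG2 cells, transiently transfected with multiple reporter constructs, exposed to chemical for 24 h. Cell number assessed with XTT fluorescence read-out; loss of signal fitted relative to DMSO.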

Assay [7] deals with human Thyroid hormone Receptor alpha (TRa), THRA (gene 7067) (UniProt P10827). Nature of the assay: ATG_hTRa_XSP2: Attagene TRANS-FACTORIAL Multi-Species (XSP2) HepG2 Assay for human Thyroid hormone Receptor alpha (TRa) (AID 2283838). Summed up:
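HepG2 cells transiently transfected with multiplexed GAL4-UAS reporter units and exogenous NR-GAL4 chimeras; 24 h chemical exposure with 3 nM 6-alpha-fluorotestosterone and 1.5 nM norgestrel present. Reporter mRNA measured by RT-PCR, FAM labelling, HpaI digestion, capillary electrophoresis; gain-of-signal versus DMSO.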

For assay [8], the target named is frog Thyroid hormone Receptor alpha (TRa), thra-a (gene 397942) (UniProt P15204). Nature of the assay: ATG_frTRa_XSP2: Attagene TRANS-FACTORIAL Multi-Species (XSP2) HepG2 Assay for frog Thyroid hormone Receptor alpha (TRa) (AID 2283839). Summed up:
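Transfect HepG2 with multiple reporter units (GAL4-UAS), dose chemical, incubate 24 h. Isolate RNA, reverse-transcribe, PCR-amplify reporter, label with 6-FAM by primer extension, digest with HpaI, run capillary electrophoresis; induction scored against DMSO.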

In assay [9] the target is human Thyroid hormone Receptor beta (TRb), THRB (gene 7068) (UniProt P10828). Nature of the assay: ATG_hTRb_XSP2: Attagene TRANS-FACTORIAL Multi-Species (XSP2) HepG2 Assay for human Thyroid hormone Receptor beta (TRb) (AID 2283840).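 Also: actives raise reporter mRNA so potency reflects agonist-like gain of signal.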 Summed up:
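Transient transfection of human HepG2 with multi-species NR-Gal4/GAL4-UAS reporter constructs; 24 h compound treatment; RNA isolation, reverse transcription, PCR and HpaI digest; capillary electrophoresis of labeled fragments; activity fitted upward versus DMSO.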

In assay [10] the test system is Sodium/Iodide Symporter (NIS), SLC5A5 (gene 6528). The experiment in a line: CPHEA_Stoker_NIS_Inhibition_RAIU: CPHEA's Radioactive Iodide Uptake (RAIU) Assay for Sodium/Iodide Symporter (NIS) Inhibition, Stoker and Laws Labs (AID 2283841). Summed up: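 Test chemicals, six concentrations from 0.001 to 100uM in 0.5% DMSO, were co-incubated with carrier-free 125I (final 329pM) on hNIS-HEK293T-EPA monolayers in pH 7.4 HEPES-buffered HBSS. Plates stood 2 hours at room temperature, then were washed cold and counted.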

Assay [11] in a line: CPHEA_Stoker_NIS_Cytotoxicity: Cytotoxicity Assessment for CPHEA's Radioactive Iodide Uptake (RAIU) Assay for Sodium/Iodide Symporter (NIS) Inhibition, Stoker and Laws Labs (AID 2283897).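 As to AC50: active means loss of ATP signal versus DMSO meaning cytotoxicity.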 Summed up:
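Viability in hNIS-HEK293T-EPA cells is scored as a drop in luciferase-detected ATP following 2-hour room-temperature exposure (0.001–100uM; triplicate wells, three cell passages), with DMSO as negative control.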

Assay [12] is described as follows: ATG_M_61_XSP2: Attagene TRANS-FACTORIAL Multi-Species (XSP2) HepG2 Assay for M61 Transcription Factor (Internal Marker) (AID 2283835; active = hit-call score of the fitted dose curve at least 0.9, where 1 is the maximum; inactive = score below 0.9;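 also: reporter mRNA of an internal background marker read by RT-PCR and capillary electrophoresis; active means a rise in signal above the DMSO baseline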). Summed up:
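First, HepG2 cells are transfected with reporter units under GAL4-UAS control. Next, chemicals are applied for 24 h. Then total RNA is reverse-transcribed, amplified, fluorescently labelled and sized by capillary electrophoresis, with gain of signal scored against DMSO.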

Assay [13] in a line: CEETOX_H295R_11DCORT_noMTC: CeeTox H295R High-throughput Steroidogenesis Assay for 11-Deoxycortisol (11DCORT), maximum tolerated concentration (MTC) filtered results only (AID 2283911; active = hit-call score of the fitted dose curve at least 0.9, where 1 is the maximum; inactive = score below 0.9). As to conditions: actives raise or lower the signal. Summed up: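 Steroidogenesis was stimulated in H295R cells with 10 uM forskolin for 48 h before a 48 h chemical exposure. Secreted 11-deoxycortisol was measured by tandem mass spectrometry and fitted bidirectionally against DMSO controls.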

The nature of assay [14]: CEETOX_H295R_OHPREG_noMTC: CeeTox H295R High-throughput Steroidogenesis Assay for OH-Pregnenolone (OHPREG), maximum tolerated concentration (MTC) filtered results only (AID 2283912; active = hit-call score of the fitted dose curve at least 0.9, where 1 is the maximum; inactive = score below 0.9). The note with it: actives raise or lower the signal. Summed up: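 Steroidogenesis in H295R cells (OECD 456, modified): after 48 h forskolin priming and 48 h chemical treatment, secreted 17alpha-hydroxypregnenolone is measured by HPLC-MS/MS. Activity is fitted in both directions against DMSO; concentrations are not filtered by MTT-based MTC.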

Assay [15] in a line: CEETOX_H295R_CORTISOL_noMTC: CeeTox H295R High-throughput Steroidogenesis Assay for Cortisol, maximum tolerated concentration (MTC) filtered results only (AID 2283916; active = hit-call score of the fitted dose curve at least 0.9, where 1 is the maximum; inactive = score below 0.9). The note with it: actives raise or lower the signal. Summed up:
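Cortisol secretion measured by LC-MS/MS after 48 h chemical treatment (final 0.1% DMSO) of forskolin-primed (10 uM, 48 h) H295R cells; gain or loss fitted relative to DMSO, without maximum-tolerated-concentration filtering.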

The nature of assay [16]: CEETOX_H295R_CORTIC_noMTC: CeeTox H295R High-throughput Steroidogenesis Assay for Corticosterone (CORTIC), maximum tolerated concentration (MTC) filtered results only (AID 2283917; active = hit-call score of the fitted dose curve at least 0.9, where 1 is the maximum; inactive = score below 0.9). The note with it: actives raise or lower the signal. Summed up:
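Following OECD 456 with minor changes, H295R cultures received 10 uM forskolin for 48 h, then test chemical at 0.1% DMSO for 48 h. Media steroids were extracted and measured by LC-MS/MS.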

Assay [17] can be described thus: CEETOX_H295R_DOC_noMTC: CeeTox H295R High-throughput Steroidogenesis Assay for DOC, maximum tolerated concentration (MTC) filtered results only (AID 2283918; active = hit-call score of the fitted dose curve at least 0.9, where 1 is the maximum; inactive = score below 0.9). As to conditions: actives raise or lower the signal. Summed up: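 11-Deoxycorticosterone secreted by human adrenal H295R cells quantified by HPLC-MS/MS after 48 h chemical exposure (0.1% DMSO), following 48 h 10 uM forskolin prestimulation. Concentrations not filtered by MTT-derived MTC; bidirectional fitting.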

Structures are written as SMILES. Results filed as inconclusive are left out. Where a structure was tested more than once in an assay, its records may differ in their call. Calls of active or inactive are those of the source. The calls were made as follows, unless noted: active = hit-call score of the fitted dose curve at least 0.9, where 1 is the maximum; inconclusive = response in the unintended direction; inactive = score below 0.9.

Nuclear receptor subfamily 1 group I member 2 (Mus musculus), sequence (O54915 whole entry, looked up, the tested form may be a part): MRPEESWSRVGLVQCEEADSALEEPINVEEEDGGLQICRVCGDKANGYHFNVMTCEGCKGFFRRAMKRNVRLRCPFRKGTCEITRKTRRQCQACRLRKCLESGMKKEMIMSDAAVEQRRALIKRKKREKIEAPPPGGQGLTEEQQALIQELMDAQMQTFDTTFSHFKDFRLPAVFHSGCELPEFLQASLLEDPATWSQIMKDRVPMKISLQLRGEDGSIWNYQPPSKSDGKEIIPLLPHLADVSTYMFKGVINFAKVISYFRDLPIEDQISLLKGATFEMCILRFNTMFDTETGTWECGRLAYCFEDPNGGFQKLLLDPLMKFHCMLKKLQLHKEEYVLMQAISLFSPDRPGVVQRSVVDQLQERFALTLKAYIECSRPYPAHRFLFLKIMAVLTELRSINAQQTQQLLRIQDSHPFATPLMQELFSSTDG
frog Thyroid hormone Receptor alpha (TRa), thra-a (gene 397942), sequence (P15204 whole entry, looked up, the tested form may be a part): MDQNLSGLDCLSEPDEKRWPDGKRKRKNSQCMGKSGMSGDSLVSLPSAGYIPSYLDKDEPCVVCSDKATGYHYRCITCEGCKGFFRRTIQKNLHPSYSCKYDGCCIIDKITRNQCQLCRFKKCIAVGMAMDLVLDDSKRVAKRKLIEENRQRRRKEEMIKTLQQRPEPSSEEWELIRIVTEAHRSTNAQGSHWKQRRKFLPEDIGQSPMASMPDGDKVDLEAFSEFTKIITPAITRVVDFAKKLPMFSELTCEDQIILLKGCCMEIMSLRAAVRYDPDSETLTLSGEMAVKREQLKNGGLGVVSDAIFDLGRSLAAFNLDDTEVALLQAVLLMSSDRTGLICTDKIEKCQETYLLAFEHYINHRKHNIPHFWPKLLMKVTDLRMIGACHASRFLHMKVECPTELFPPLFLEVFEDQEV
human Thyroid hormone Receptor alpha (TRa), THRA (gene 7067), sequence (P10827 whole entry, looked up, the tested form may be a part): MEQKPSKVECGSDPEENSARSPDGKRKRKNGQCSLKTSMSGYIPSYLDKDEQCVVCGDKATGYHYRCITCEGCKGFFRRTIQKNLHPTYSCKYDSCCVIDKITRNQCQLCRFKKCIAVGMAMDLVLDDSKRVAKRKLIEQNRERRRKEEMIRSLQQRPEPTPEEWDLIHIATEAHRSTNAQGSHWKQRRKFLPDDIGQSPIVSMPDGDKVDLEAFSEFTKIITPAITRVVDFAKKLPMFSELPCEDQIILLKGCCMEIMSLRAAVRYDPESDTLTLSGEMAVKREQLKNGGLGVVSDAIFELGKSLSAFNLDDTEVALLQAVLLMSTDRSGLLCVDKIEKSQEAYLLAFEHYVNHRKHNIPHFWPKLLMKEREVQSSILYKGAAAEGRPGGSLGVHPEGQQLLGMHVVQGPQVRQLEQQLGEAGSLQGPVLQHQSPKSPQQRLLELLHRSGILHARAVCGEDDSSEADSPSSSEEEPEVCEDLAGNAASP
human Thyroid hormone Receptor beta (TRb), THRB (gene 7068), sequence (P10828 whole entry, looked up, the tested form may be a part): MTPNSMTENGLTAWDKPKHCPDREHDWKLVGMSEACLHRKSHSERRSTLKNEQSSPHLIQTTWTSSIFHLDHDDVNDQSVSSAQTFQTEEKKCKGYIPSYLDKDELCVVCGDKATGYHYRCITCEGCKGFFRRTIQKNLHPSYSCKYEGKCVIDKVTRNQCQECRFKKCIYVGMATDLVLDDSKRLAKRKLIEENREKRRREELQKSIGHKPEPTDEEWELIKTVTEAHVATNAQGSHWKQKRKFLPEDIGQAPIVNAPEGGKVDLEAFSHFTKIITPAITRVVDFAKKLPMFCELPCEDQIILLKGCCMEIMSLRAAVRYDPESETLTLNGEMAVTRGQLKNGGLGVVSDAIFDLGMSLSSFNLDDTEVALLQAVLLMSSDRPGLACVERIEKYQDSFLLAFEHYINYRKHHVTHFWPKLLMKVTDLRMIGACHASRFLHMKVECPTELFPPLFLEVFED
zebrafish Thyroid Hormone Receptor beta (TRb), thrb (gene 30607), sequence (Q9PVE4 whole entry, looked up, the tested form may be a part): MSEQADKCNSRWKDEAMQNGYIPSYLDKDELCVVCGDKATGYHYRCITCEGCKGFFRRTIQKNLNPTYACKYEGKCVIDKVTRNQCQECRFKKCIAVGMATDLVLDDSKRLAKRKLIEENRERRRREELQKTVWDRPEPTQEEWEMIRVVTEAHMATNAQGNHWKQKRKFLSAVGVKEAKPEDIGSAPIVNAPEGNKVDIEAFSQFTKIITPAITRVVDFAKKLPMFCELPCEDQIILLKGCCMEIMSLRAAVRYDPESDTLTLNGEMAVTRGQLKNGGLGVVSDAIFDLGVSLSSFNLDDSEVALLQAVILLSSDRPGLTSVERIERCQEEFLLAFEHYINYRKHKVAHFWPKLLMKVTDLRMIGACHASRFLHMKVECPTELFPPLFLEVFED

Consider `Oc1ccc(-c2ccccc2)c(Cl)c1`, for which the result in assay [1], in assay [2], in [3], in assay [4], in assay [5] and in assay [7] was inactive. Also, the call in [8], in assay [9], in assay [10] and in assay [11] was inactive. For the same compound, in assay [6], the AC50 was 85.4 µM (active).
Consider `CCCCC/C=C\C/C=C\CCCCCCCC(=O)O`, for which the result in assay [10] was inactive. Also, the AC50 in assay [11] is 80.1 µM (active).
Regarding `O=C(O)c1cc(O)c2ccccc2c1O`, the outcome in assay [10] and in assay [11] was inactive.
Regarding `O=C(OCc1ccccc1)c1ccc(O)cc1`, the result in [10] and in [11] was inactive.
With `COc1ccc(-c2coc3cc(O)cc(O)c3c2=O)cc1`, the AC50 in [1] is 2.51 µM (active); in assay [10], 9.92 µM (active). Moreover, the call in assay [1], in [2], in assay [3], in assay [4], in [12] and in assay [5] was inactive. The outcome in assay [6], in assay [7], in assay [8], in [9] and in [11] was inactive.
Turning to `CCCCC1C(=O)N(c2ccccc2)N(c2ccccc2)C1=O`, the outcome in [13], in assay [14], in assay [15], in [16] and in [17] was inactive.
Consider `CC(CCC(=O)O)(c1ccc(O)cc1)c1ccc(O)cc1`, for which the AC50 in [1] is 100 µM (active). Also, the call in assay [1], in [2], in [3], in assay [4], in [12] and in assay [5] was inactive. The call in [6], in assay [7], in assay [8] and in assay [9] was inactive.

As a reminder, the AC50 is the concentration giving half of the maximal activity seen.
